Results reported in the supplement of paper PMC3334620.
Whole data set: some 33,000 sequences, median “E-score (-0.5 to 0.5)” near -0.016, cut for the highest 2% near 0.3. Many of the other results were omitted from the sample, so the highest values are more common in it than they were.

What follows are sequences tested against T1, Yer184c (UniProt P39961) (assay: PBM E-score (8-mer binding enrichment) (E-score (-0.5 to 0.5)); higher = stronger / more preferred TF binding). Details: protein concentration: 100 nM; construct: GST-full length.
T1 sequence: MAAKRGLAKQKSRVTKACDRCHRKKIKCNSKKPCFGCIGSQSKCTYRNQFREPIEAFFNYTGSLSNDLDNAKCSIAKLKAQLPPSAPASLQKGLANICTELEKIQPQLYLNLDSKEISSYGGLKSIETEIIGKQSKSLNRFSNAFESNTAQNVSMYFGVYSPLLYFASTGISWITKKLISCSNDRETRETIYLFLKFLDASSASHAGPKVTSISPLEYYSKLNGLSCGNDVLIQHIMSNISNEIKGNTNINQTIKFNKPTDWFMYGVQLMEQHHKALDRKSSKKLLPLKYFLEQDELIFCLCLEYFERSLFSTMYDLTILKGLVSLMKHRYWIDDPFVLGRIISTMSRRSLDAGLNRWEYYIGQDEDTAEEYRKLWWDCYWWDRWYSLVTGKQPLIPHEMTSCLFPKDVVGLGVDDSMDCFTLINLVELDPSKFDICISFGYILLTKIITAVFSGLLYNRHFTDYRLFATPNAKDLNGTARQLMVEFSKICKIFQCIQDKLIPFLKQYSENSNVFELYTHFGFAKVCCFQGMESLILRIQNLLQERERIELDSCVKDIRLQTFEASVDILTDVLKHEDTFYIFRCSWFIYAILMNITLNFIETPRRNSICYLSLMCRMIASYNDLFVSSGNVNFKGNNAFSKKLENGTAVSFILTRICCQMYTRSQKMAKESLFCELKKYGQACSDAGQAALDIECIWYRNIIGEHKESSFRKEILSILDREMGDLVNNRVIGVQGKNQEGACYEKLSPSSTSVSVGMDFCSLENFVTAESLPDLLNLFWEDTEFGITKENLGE
Description: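 Universal 'all 10-mer' protein binding microarrays (Agilent AMADID 015681) probed with GST-tagged S. cerevisiae TFs (full-length or DBD) made by in vitro transcription/translation (PURExpress), about 100-200 nM. Bound TF was detected with fluorescent anti-GST. Each ungapped 8-mer (which stands for itself and its reverse complement) is scored by the PBM enrichment score (E-score), a modified Wilcoxon-Mann-Whitney statistic from -0.5 to +0.5, computed with the Universal PBM Analysis Suite. Scale: above 0.35 generally sequence-specific binding.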

Sequence | PBM E-score
TACAGTCA | -0.0508
ATCCACTC | -0.00405
ACTGGGCA | -0.199
GCTTCGCA | -0.163
AAGGCTTC | -0.0592
GGTTACAA | 0.23
CGTGCTGC | -0.0543
GCCGTTAA | 0.169
AAGATAGT | 0.108
ATGCACCC | -0.147
CATCAATG | -0.0256
TCCGGAAA | 0.449
ACCCTCGT | -0.116
ATATGGTG | -0.0255
GCCGGAAA | 0.426
AGTCTTCA | -0.0522
ATTTCCCG | 0.328
AGTAACTA | 0.173
AGAGGTGA | -0.148
ACACTGCT | -0.244
GACGGCGA | -0.034
CCGCCGTC | -0.00239
CGGAAGCA | 0.332
ATGTATGC | 0.0572
ACATCCGA | 0.346

Sequence | PBM E-score
ATTCGGTG | 0.155
CATCTCGG | 0.272
CCGGTAGA | 0.264
TCCGGAGA | 0.397
AAGGGGTA | -0.351
GCGCCGGA | 0.355
ATTCCATA | 0.147
TGTTAACA | 0.111
CACACTGC | -0.155
CGGCTAAA | 0.327
GCTTCGGA | 0.304
ACTTAACA | -0.00053
ACAGCCGG | 0.343
ACTGGCGG | -0.0142
TGTATAAA | 0.0524
AATTTATG | 0.307
CGGCGATC | 0.312
AGAACAAA | 0.349
GGCCCGGA | 0.301
CATGAGAC | -0.0666
CAAGCGTC | -0.0502
CCGGCACA | 0.314
TAGCAGAA | 0.0545
ACAGTAGT | -0.0892
AATACCGT | 0.188

Sequence | PBM E-score
ACCGAAGC | 0.1
TTCCGAAA | 0.37
GGATCGGA | 0.228
CACTCCGA | 0.0993
CGGTTAAG | 0.269
GCCCGTGA | -0.132
CCTACTGA | -0.151
CCGGAACA | 0.435
CGAGACGA | -0.0371
CATTGTGA | -0.164
CAAGCCGC | -0.0146
CAGAGCAA | 0.108
CCGGGATC | 0.339
GTGGCCAC | -0.0584
AACCGAAG | 0.259
ACAGCGGC | -0.0827
ACCGCGGC | 0.344
ACCCGGTA | 0.183
ATTTCTTG | 0.216
CCGGACAC | 0.286
CCGCCAAA | 0.14
GGGTTAAA | -0.0167
AAACCGGG | 0.0839
AACCGGGT | 0.202
AAGGGCCC | -0.28

Sequence | PBM E-score
ACCGTAAA | 0.0422
TTCGGAAA | 0.402
AAAACCCG | 0.163
CTCGGACA | 0.306
ACTAAGAT | 0.154
CGGTAGTA | 0.0519
CGCTTTTC | -0.0353
ATGCGTGA | 0.0231
CGGTGCGA | 0.00174
CCGATTCG | 0.358
CAGCAAAA | -0.0176
GATAGCGC | -0.051
TACCTCAA | -0.122
CAGTCCCA | -0.171
TCCCGAGA | 0.305
ACGCCGGC | 0.423
CACTCGGG | 0.0303
ATGGAGAG | -0.0917
CGGAAGCC | 0.211
CAGGCCCA | -0.211
GAACGGAA | 0.267
ATACCCGA | 0.111
CTCTCGTA | -0.204
TCCCGGCA | 0.256
AACCAAAC | -0.103

Sequence | PBM E-score
AGGCGCCG | 0.207
GTAAGGCA | -0.206
CCGATGCA | 0.157
GCGGAAGC | 0.105
GGCTGCGA | -0.00955
AGGAGATA | -0.134
CCGGTCCA | 0.0407
CACGCCGA | 0.153
CATCCGTC | -0.0104
ACCGGATC | 0.229
AGCTACCA | -0.173
AATGCCGA | 0.378
TAGCTCCA | -0.0638
ATCCGCAT | 0.111
GCCGGCCC | 0.343
ATGGAATA | 0.127
GGGGGGAC | -0.445
CTTCGGGA | 0.171
CCGATTCA | 0.0391
GTTCCACA | -0.0536
AGTCCGGC | 0.289
CCAGCCTA | -0.206
TCTAACCA | 0.0158
CATCCGCC | 0.0602
CTTCGGTA | 0.235

Sequence | PBM E-score
CCGAATAA | 0.346
CCACGGAG | 0.0656
CAGGAACC | -0.147
GATCGGAA | 0.279
CATGCCGG | 0.366
CCGCCGGC | 0.442
GCCAACCA | -0.155
AAGCGTGT | -0.217
CACCCCCA | -0.206
ACTCGATA | 0.0187
ATTGCCGA | 0.311
CCGAGCGC | 0.361
ACGTGCCG | 0.233
AGCTGAGG | -0.11
CATAGCAG | -0.293
AGAATTGC | -0.134
GATCGGGC | 0.00638
CCGGATAC | 0.257
ACTTTCTA | -0.0235
ACGCCGGA | 0.227
ACCTCAAA | 0.137
ATGTGCCG | 0.18
CCCGGCCA | 0.209
AGTGCCAG | -0.28
AAACGGAC | -0.00077

Sequence | PBM E-score
TCCAGGCA | -0.15
ACGGTTGA | -0.0221
ACCCCGCG | -0.119
GGGACAAC | -0.0988
ATCCGGCA | 0.296
CATGCCCG | 0.0955
ATCGGCGA | 0.128
CATTCCGC | -0.0761
CCGGTAAA | 0.321
ATGCTGGG | -0.0916
AGTCCGAC | -0.14
GACCGGCA | 0.173
AACAGAAC | 0.163
GGATATTA | 0.132
CGGAGCCG | 0.309
ACATCCGG | 0.397
TCCGCGAA | 0.234
ATTAACCG | 0.335
AGTGGCCC | -0.153
ATTGTTGA | 0.141
CGGCGCCG | 0.443
CACGGCAA | 0.199
ACAGAACT | 0.116
AGATATCC | 0.0863
